In PubChem BioAssay (NCI):
This is part of a sample that, as a whole, favours compounds with a hit. Of some 83,000 tested, about 20% had one in any assay.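 Cell lines were cultured in 96-well plates, exposed to a single compound concentration, and assessed for percent growth 48 hours later.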 Activity calls are given as the source filed them. How the source made its calls: active means growth percent below 10; inactive means the rest.

Experiments:
Assay in all cases: NCI-60 one-dose screen, 48 h (100 = growth as untreated, 0 = no growth, -100 = all killed)
Details in all cases: 10 µM unless noted
[1] = tested on: NCI-H23 lung
[2] = tested on: NCI-H226 lung
[3] = tested on: NCI-H322M lung
[4] = tested on: HOP-62 NSCLC
[5] = tested on: NCI-H460 lung
[6] = tested on: HOP-92 NSCLC
[7] = tested on: NCI-H522 lung
[8] = tested on: A549/ATCC NSCLC
[9] = tested on: 786-0 renal
[10] = tested on: COLO 205 colon

Measured: growth

C=C1CC[C@@H]2[C@](C)(COC(C)=O)[C@H](OC(C)=O)CC[C@@]2(C)[C@@H]1CC(Nc1ccc(S(=O)(=O)Nc2nccc(C)n2)cc1)C1=CCOC1=O (stereo not given in full)
active: [2] -12.1% | [7] -50.6% | [10] 9.64%
inactive: [1] 48.4% | [3] 64.8% | [4] 156% | [5] 46.9% | [6] 71.6% | [8] 63.4% | [9] 32.5%

CCN1CCN(CCOc2ccc(CNc3ccc4nc(CCC5CCCCC5)[nH]c4c3)cc2)CC1
inactive: [1] 75.6% | [2] 38.9% | [3] 66.1% | [4] 50.4% | [5] 42.8% | [6] 22.4% | [7] 32% | [8] 48.3%
active: [9] -11.7% | [10] -74.3%

CC(C)(C#N)c1cc(C(=O)Nc2cc(Nc3ncccc3-c3ncnc4nc[nH]c34)ccc2F)cc(C(F)(F)F)c1
inactive: [1] 24.3% | [2] 41.8% | [3] 67.2% | [4] 45.7% | [5] 35.9% | [7] 62% | [8] 49.7% | [9] 64% | [10] 11.9%
active: [6] -5.84%

CC1(C)CC[C@]2(CO)CC[C@]3(C)[C@H](CC[C@@H]4[C@@]5(C)CC[C@H](O)C(C)(C)[C@@H]5CC[C@]43C)[C@H]2[C@H]1O
inactive: [1] 87.1% | [2] 79.1% | [3] 69.2% | [4] 54.6% | [5] 21% | [6] 105% | [7] 84.8% | [8] 56.8% | [9] 79.3% | [10] 93.8%

COC(=O)c1nc(-c2ccc(C)cc2)oc1N1CCOCC1
inactive: [1] 106% | [2] 94% | [3] 105% | [4] 98.3% | [5] 100% | [6] 102% | [7] 90.7% | [8] 88.4% | [9] 82.3% | [10] 111%

Cc1nc2c(c(-c3ccccc3)n1)Cc1c(ccc3ccccc13)O2
inactive: [1] 97.8% | [2] 82.2% | [3] 148% | [4] 90.9% | [5] 98.1% | [6] 81.9% | [7] 100% | [8] 96% | [9] 98.7% | [10] 100%

Cc1ccc2nc(/C=C/c3ccc(N(C)C)cc3)cc(C)c2c1
inactive: [1] 42.1% | [2] 64.8% | [3] 70.9% | [4] 32.4% | [5] 15.1% | [6] 25.7% | [7] 25.1% | [8] 52.3% | [9] 35.1% | [10] 23.5%

COc1ccc(-n2c(=O)n(-c3ccc(-c4nc5ccc(F)cc5s4)cc3)c(=O)c3cccnc32)cc1
inactive: [1] 89.9% | [2] 105% | [3] 102% | [4] 89.2% | [5] 110% | [6] 118% | [7] 88.8% | [8] 96.5% | [9] 99.5% | [10] 106%

CCCN1C(=O)N(CCC)C2C1NC(=S)N2/N=C/C=C/c1ccccc1OC (stereo not given)
inactive: [1] 36.4% | [2] 55.4% | [3] 44.6% | [4] 38.7% | [6] 77.4% | [8] 13.1% | [9] 35.6% | [10] 17.6%
active: [5] 6.85% | [7] -11.3%

CN1CCN(Cc2ccc(NC(=O)c3cncc(C#Cc4c(N)ncc5c(F)cccc45)c3)cc2C(F)(F)F)CC1
active: [1] -66.3% | [3] -23.7% | [4] -80.2% | [5] -48% | [6] -58.8% | [7] -76% | [8] -90.6% | [9] -79% | [10] -83.6%
inactive: [2] 14%

COc1cc2c(cc1-c1c(C)noc1C)ncc1nc(C3CCOCC3)n(C3CCC(OC(F)F)CC3)c12 (stereo not given)
active: [7] 3.74%
inactive: [1] 56.7% | [2] 67.9% | [3] 52.4% | [4] 30.4% | [5] 72.6% | [6] 21.8% | [8] 57.4% | [9] 51.8% | [10] 22.6%

O=c1c2cccc3c(N4CCOCC4)ccc(c32)c2nc3ccccc3n12
inactive: [1] 76.9% | [2] 91% | [3] 89.1% | [4] 86.4% | [5] 88.4% | [6] 59.2% | [7] 80.5% | [8] 92.7% | [9] 97.5% | [10] 87.6%

Cc1ccc(Nc2cc(N)nc(N)n2)cc1
inactive: [1] 91.4% | [2] 110% | [3] 98.5% | [4] 101% | [5] 101% | [6] 90% | [7] 94.3% | [8] 97.3% | [9] 99.6% | [10] 105%

O=C1Nc2ccccc2/C1=C/c1cccn1CCCCCCn1c2ccccc2c(=O)c2ccccc21
inactive: [1] 73.6% | [2] 72.7% | [3] 97.9% | [4] 63.2% | [5] 90.7% | [6] 56.4% | [7] 66% | [8] 87.9% | [9] 103% | [10] 50.5%

CNC(=O)c1cc(Oc2ccc3nc(NC(=O)c4cc(C(F)(F)F)cc(C(F)(F)F)c4)sc3c2)ccn1
inactive: [1] 20.2% | [2] 23.3% | [3] 15.1% | [4] 16.3% | [5] 15.7% | [8] 17.8% | [10] 19.1%
active: [6] -32.5% | [7] -9.54% | [9] 9.65%

CCNCCNc1c(C)c(-c2ccc(C(F)(F)F)cc2)c(C#N)c2nc3ccccc3n12
inactive: [1] 90% | [2] 84.8% | [3] 84.3% | [4] 90.9% | [5] 94.1% | [6] 47.1% | [7] 76.8% | [8] 88.7% | [9] 77% | [10] 88.2%

Nc1ncc(-c2ccc3ncnc(N4CCc5cc(F)c(Cl)cc54)c3c2)cc1C=O
inactive: [1] 31.6% | [2] 37.2% | [4] 15.2% | [5] 11.8% | [7] 26.7% | [10] 19.6%
active: [3] 2.51% | [6] -22.8% | [8] 7.18% | [9] 8.62%

COc1cccc(/C=C2\CCc3ccccc3C2=O)c1
inactive: [1] 83.6% | [2] 93.6% | [3] 98% | [4] 88.4% | [5] 96.6% | [6] 64.3% | [7] 62.9% | [8] 85.1% | [9] 81.4% | [10] 112%

O=c1oc2ccccc2cc1-c1nn(-c2ccccc2)cc1/C=N/Nc1nc(-c2ccccc2)c(N=Nc2ccccc2)s1
inactive: [1] 88.1% | [2] 99.5% | [3] 105% | [4] 71.6% | [5] 73.5% | [6] 79.7% | [7] 41.5% | [8] 50.1% | [9] 90.7% | [10] 72.8%

O=c1n(C2OC(CO)C(O)C2O)ccc2nccn12 (stereo not given)
inactive: [1] 113% | [2] 110% | [3] 114% | [4] 127% | [5] 99.9% | [6] 105% | [7] 116% | [8] 96% | [9] 103% | [10] 126%

COc1cc(C2CC(c3cccc(Nc4ccncc4)c3)=Nc3c(N)ncnc3N2)cc(OC)c1OC (stereo not given)
inactive: [1] 95.5% | [2] 89% | [3] 92.2% | [4] 86.7% | [5] 95.9% | [6] 76% | [7] 82.1% | [8] 84% | [9] 95.9% | [10] 96.6%

CCOC(=O)c1c(C)n2c(=O)cc(C)c3c(OC(C)=O)c(OC(C)=O)cc1c32
inactive: [1] 75% | [2] 102% | [3] 79.9% | [4] 81.4% | [5] 40.8% | [6] 71.8% | [7] 55.3% | [8] 79.8% | [9] 81.3% | [10] 74.1%

CN(C)CCCN(CCC1CCCCC1)CCC1CCCCC1
active: [5] -2.63% | [10] -54.4%
inactive: [1] 66.4% | [2] 94.8% | [3] 80.1% | [4] 64.3% | [6] 28.8% | [7] 48.8% | [8] 52.5% | [9] 56.2%

O=CN1N=C(c2cccc(Nc3ccncc3)c2)CC1c1ccc2c(c1)OCO2 (stereo not given)
inactive: [1] 89.7% | [2] 85.7% | [3] 99.4% | [4] 80.2% | [5] 105% | [6] 73.4% | [7] 83.3% | [8] 83.8% | [9] 95.3% | [10] 113%
